High-throughput results from PubChem BioAssay.
Tb PYK inh – inhibitors of Trypanosoma brucei pyruvate kinase. TbPYK enzyme, Kinase-Glo Plus ATP luminescence, 45 min. Q57TT1. actives 0.12% (n = 410,000). Potency, µM (highest dose often 76.8 µM), actives largely listed as inhibitors; also: nearly all actives have a fitted effect of over 50% in size
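Luminescent Kinase-Glo Plus end-point after 45 min room-temperature reaction of T. brucei pyruvate kinase started with 130 uM ADP (final). Buffer TEA 50 mM pH 7.2 with KCl, MgCl2, BSA, Tween-20; titration-based qHTS with fitted concentration-effect curves.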
Giardia FBPA inh-1 – Giardia lamblia aldolase inhibition; Potency, µM (titrated, usually from 59.6 µM), hits mostly inhibitors; A8B2U2; actives 0.71% (n = 290,000); purified Giardia FBPA; also: nearly all actives have a fitted effect of over 55% in size
Target sequence (A8B2U2 whole entry, looked up): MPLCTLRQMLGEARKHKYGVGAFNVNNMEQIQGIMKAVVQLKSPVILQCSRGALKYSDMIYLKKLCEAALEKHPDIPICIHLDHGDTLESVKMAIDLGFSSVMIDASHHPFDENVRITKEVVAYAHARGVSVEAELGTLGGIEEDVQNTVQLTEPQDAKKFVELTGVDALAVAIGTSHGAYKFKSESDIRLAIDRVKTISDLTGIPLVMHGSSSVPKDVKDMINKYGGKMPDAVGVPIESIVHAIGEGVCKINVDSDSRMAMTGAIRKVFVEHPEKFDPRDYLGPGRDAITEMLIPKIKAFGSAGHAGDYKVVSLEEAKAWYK
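40 nM FBPA preincubated 10 min at RT with compound (up to 57.5 uM final), then substrate plus GAPDH/TPI/NAD/arsenate coupling and diaphorase/resazurin added. Fluorescence read after 20 min at RT, 525/598 nm.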
LmPK inh – LmPK (Leishmania mexicana) enzyme inhibition | purified LmPK, Kinase-Glo ATP luminescence, 1 h | Potency, µM (titrated, usually from 57.5 µM), actives largely listed as inhibitors | actives 0.37% (n = 290,000)
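qHTS format; LmPK 0.1 nM; substrates PEP 0.5 mM and ADP 0.1 mM. One-hour room-temperature incubation, then coupled luciferase luminescence; 0.5 nM enzyme wells mark activation.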
RE007 growth inh – less growth of the S. pombe RE007 Vpr strain. S. pombe RE007 Vpr strain, BacTiter-Glo ATP luminescence, 24 h. Potency, µM (highest dose often 92.2 µM), actives largely listed as inhibitors. actives 0.21% (n = 360,000); active = well fitted falling curve with a large enough effect; inconclusive = small, poorly fitted or top-dose-only effect; inactive = no such curve, though single readings can be large or run the other way; also: nearly all actives have a fitted effect of over 50% in size
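Fission yeast strain RE007, carrying one chromosomally integrated HIV-1 vpr copy, was seeded at OD 0.01 in PMG+AL medium with 23 nL pinned compound. After 24 h at 30 °C and 99% humidity, viability was read by BacTiter-Glo luminescence.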
Giardia growth – inhibitors of Giardia lamblia growth; shares compounds with Giardia FBPA inh-1; Giardia lamblia trophozoite growth inhibition; Potency, µM (titrated, usually from 57.5 µM), actives largely listed as inhibitors; actives 5% (n = 1,500); AID 2785;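 also: trophozoites exposed to compound for 48 h at 37 °C; nearly all actives have a fitted effect of over 70% in size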
Mammal cell tox – counter-screen for Giardia aldolase inhibitors: mammalian cell toxicity; mammalian cell viability counter-screen, qHTS; Potency, µM (series often up to 57.5 µM), usual class: inhibitors; AID 2786; actives 4% (n = 1,500); shares compounds with Giardia FBPA inh-1;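 also: Chinese hamster ovary cells used as mammalian cytotoxicity surrogate; viability measured as cellular ATP by luminescence; compound exposure lasted 48 h before reading; nearly all actives have a fitted effect of over 60% in size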
Giardia FBPA inh-2 – confirmation of Giardia fructose-bisphosphate aldolase inhibitors; actives 5% (n = 1,500); shares compounds with Giardia FBPA inh-1; purified Giardia aldolase enzyme activity, qHTS; Potency, µM (titrated, usually from 57.5 µM), hits mostly inhibitors; AID 2787; also: nearly all actives have a fitted effect of over 45% in size
Rabbit FBPA inh – blocks rabbit muscle aldolase in Giardia aldolase selectivity test | shares compounds with Giardia FBPA inh-1 | Rabbit muscle FBPA enzyme inhibition, selectivity counter-screen | Potency, µM (titrated, usually from 57.5 µM), usual class: inhibitors | actives 4% (n = 1,500); also: nearly all actives have a fitted effect of over 60% in size
Target sequence (P00883 whole entry, looked up): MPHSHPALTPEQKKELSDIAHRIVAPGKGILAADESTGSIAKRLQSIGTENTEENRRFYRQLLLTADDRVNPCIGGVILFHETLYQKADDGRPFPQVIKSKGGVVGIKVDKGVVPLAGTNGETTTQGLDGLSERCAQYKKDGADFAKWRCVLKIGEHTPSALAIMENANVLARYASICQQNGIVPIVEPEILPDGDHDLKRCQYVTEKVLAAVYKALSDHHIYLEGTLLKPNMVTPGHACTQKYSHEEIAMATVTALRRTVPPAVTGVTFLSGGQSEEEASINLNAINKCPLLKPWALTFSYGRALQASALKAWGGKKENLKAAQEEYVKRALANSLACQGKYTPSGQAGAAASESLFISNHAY
GAPDH counter – counter-screen for Giardia aldolase inhibitors: GAPDH coupling enzyme | shares compounds with Giardia FBPA inh-1 | GAPDH coupling enzyme counterscreen, biochemical, qHTS | Potency, µM (highest dose often 57.5 µM), actives largely listed as inhibitors | actives 6% (n = 1,500) | AID 2795; also: nearly all actives have a fitted effect of over 55% in size
A number is an active result; - = inactive; ? = inconclusive; . = not tested or not shown; [ ] = another dose, or the depositor's remark. Rows were chosen to be rich in hits. Some 0.95% of all compounds tested hit in one or more screens of this group. Unless noted, calls follow the shape of the dose curve; as a rule, active = well fitted curve in the direction sought with a large enough effect; inconclusive = small, poorly fitted or top-dose-only effect, or another doubt; inactive = no such curve, though single readings can be large; an effect the other way counts as inactive or inconclusive.

SMILES	Tb PYK inh	Giardia FBPA inh-1	LmPK inh	RE007 growth inh	Giardia growth	Mammal cell tox	Giardia FBPA inh-2	Rabbit FBPA inh	GAPDH counter
Cc1ccc(C=C2C(Cl)=C(Cl)C(Cl)=C2Cl)cc1	-	16µM	-	-	-[10.4 µM]	-	-	-	-
COc1ccccc1CNc1ncccn1	-	18µM	-	-	-[10.4 µM]	-	-	-	-
CC(C)(C)c1ccc(C(=O)Nc2cccc3c(=O)[nH][nH]c(=O)c23)cc1	-	20µM	-	-	?	?	-	-	-
C=CCn1c(-c2ccncc2)n[nH]c1=S	?	2.5µM	-	-	-	-	-	-	-
Cc1cc(NC(=O)c2sccc2C)n(-c2nc3ccccc3[nH]2)n1	-	16µM	-	-	?	?	-	-	-
CCCN(CCC)Cc1c(C(=O)N/N=C/c2ccsc2)nnn1-c1nonc1N	-	-	-	-	.	.	.	.	.
CCc1nnc(NC(=O)CN2CCCC(C)C2)s1 (stereo unspecified)	-	4µM	-	-	-[10.4 µM]	-	-	-	-
C=CCNC(=S)NN=C1CCC(c2ccccc2)CC1 (stereo unspecified)	-	7.9µM	-	-	-	?	-	-	-
O=C(NNC(=O)C12CC3CC(CC(C3)C1)C2)c1ccccn1	-	18µM	-	?	?	32µM	-	-	-
CN1CCN(C(=S)NC(=O)c2ccc(Br)cc2)CC1	-	18µM	?	-	-	-	-	-	-
COCc1cc(=O)[nH]c(Nc2nc3ccccc3o2)n1	-	9.98µM	-	-	-	?	-	-	?
N#Cc1cc2cc3c(cc2nc1Cl)OCCO3	-	.	.	-	.	.	.	.	.
Cc1nn2c(=S)[nH]nc2[nH]c1=O	?	11µM	-	-	-[10.4 µM]	-	-	-	-
CCOc1ccc(NC(=S)N(CCOC)C(C)c2ccco2)cc1 (stereo unspecified)	-	-	-	-	.	.	.	.	.
Cc1ccc(NC(=S)Nc2cccc3cnccc23)cc1C	-	?	-	-	.	.	.	.	.
Nc1ncnc2c1ncn2[C@@H]1O[C@H](CNC(=O)[C@H](N)Cc2cscn2)[C@@H](O)[C@H]1O	-	.	.	-	.	.	.	.	.
Cc1nc(NC(=S)NC(=O)c2ccccc2)sc1C	-	11µM	-	-	?	?	-	-	-
Cc1nn(CCC(=O)Nc2ccccc2Br)c(=O)c2nn(-c3ccccc3)c(C)c12	-	.	.	.	.	.	.	.	.
COC(=O)C[C@@H]1CC[C@@H](NC(=O)Nc2cc(F)ccc2F)[C@@H](CO)O1	.	.	.	-	.	.	.	.	.
Cn1nnc(NC(=S)NC(=O)Cc2ccccc2)n1	-	1.6µM	-	-	-	-	-	-	-
O=C(NNC(=O)c1ccccc1[N+](=O)[O-])c1ccccn1	-	16µM	-	-	-[10.4 µM]	-	-	-	-
NS(=O)(=O)c1ccc(-c2ccc(/C=C3\NC(=S)NC3=O)o2)cc1	?	16µM	-	-	?	-	-	-	-
Cc1ccc(C(=O)Nc2nc(C)c(C(=O)N(C)C)s2)o1	-	-	?	-	.	.	.	.	.
CCOC(=O)c1c(NC(=O)CN(C)C2CCN(C)CC2)sc(C(=O)Nc2ccccc2)c1C	-	20µM	-	-	?	-	-	-	-
COc1ccccc1NC(=S)N(Cc1ccc(C)cc1)Cc1cccnc1	-	-	-	-	.	.	.	.	.
SMILES	Tb PYK inh	Giardia FBPA inh-1	LmPK inh	RE007 growth inh	Giardia growth	Mammal cell tox	Giardia FBPA inh-2	Rabbit FBPA inh	GAPDH counter
COc1cccc(OCCn2ccnc2)c1	-	-	-	-	.	.	.	.	.
Cc1ccsc1C(=O)OCC(=O)Nc1cccc(S(=O)(=O)N2CCCCC2)c1	-	.	.	-	.	.	.	.	.
COc1ccc(-c2nc(C(=O)O)cs2)cc1OC	-	-	-	-	.	.	.	.	.
O=S(=O)(/N=C(/NC(=S)Nc1ccccc1)c1ccccc1)c1ccc(Cl)cc1	-	18µM	-	-	?	-	-	-	-
COCCNC(=S)N/N=C1\CC(C)CC(C)(C)C1 (stereo unspecified)	-	17.7µM	-	-	-	-	-	-	-
O=C(O)c1cccnc1Cl	-	-	-	-	.	.	.	.	.
CCOc1cc(C(c2c(C)[nH][nH]c2=O)c2c(C)[nH][nH]c2=O)cc([N+](=O)[O-])c1O	-	-	-	-	.	.	.	.	.
NNC(=O)[C@H](Cc1ccccc1)NC(=O)NCCc1ccccc1	-	-	-	-	.	.	.	.	.
CCOC(=O)CSC1=C(C#N)C(C)C2=C(CCCC2=O)N1 (stereo unspecified)	-	16µM	-	-	-[10.4 µM]	-	-	-	-
CCOC(=O)c1c(NC(=O)CSc2cccc[n+]2[O-])sc(C(=O)Nc2ccccc2)c1C	-	?	-	-	.	.	.	.	.
CC1CCCC(NC(=O)c2cccc(S(=O)(=O)N3CCCCC3)c2)C1C (stereo unspecified)	-	.	-	-	.	.	.	.	.
CC(CCC(=O)Nc1nncs1)C(=O)O (stereo unspecified)	-	-	-	-	.	.	.	.	.
CCC(c1nnnn1-c1ccc2c(c1)OCCO2)N1CCN(C)CC1 (stereo unspecified)	-	.	.	-	.	.	.	.	.
CCOC(=O)c1cc(S(=O)(=O)Nc2cc(C)c(Cl)cc2OC)[nH]n1	-	.	.	.	.	.	.	.	.
COc1ccc(CCNS(=O)(=O)c2c(C)nc3sccn3c2=O)cc1OC	-	.	.	.	.	.	.	.	.
CC(=O)N/N=C(\C)c1ccc2c(c1)OCCO2	-	-	-	-	.	.	.	.	.
CCC1CO/C(=C(\C(Cl)=C(Cl)Cl)[N+](=O)[O-])N1 (stereo unspecified)	-	-	-	-	.	.	.	.	.
COc1ccc(C(=O)N/C(=C/c2ccc(Cl)cc2)C(=O)NCc2ccncc2)cc1	-	-	-	-	.	.	.	.	.
CN(CC(=O)Nc1cccc(F)c1)C(=O)CCNC(=O)c1ccco1	-	.	.	-	.	.	.	.	.
O=C1NC(=S)/C(=C\c2ccc(-c3ccccc3Cl)o2)S1	-	-	-	-	.	.	.	.	.
COc1ccc(-c2n[nH]c(=S)n2N)c(OC)c1	-	10µM	-	-	-	-	-	-	-
CC(C)c1ccccc1OCC(O)CN1CCN(S(=O)(=O)c2ccc([N+](=O)[O-])cc2)CC1 (stereo unspecified)	-	18µM	-	-	5.6µM	-	-	-	-
O=C(O)c1cccnc1C(=O)O	-	0.63µM	.	-	-	-	-	-	-
COc1ccc(C(=O)O)nc1C	-	3.97µM	-	.	-	-	-	-	-
